Assay outcomes as filed in PubChem BioAssay.
PHOSPHO1 inh: blocks human PHOSPHO1 phosphatase activity; recombinant PHOSPHO1, absorbance phosphatase assay; AID 1565; inhibition, % at 13.3 µM; 290,000 tested, 1.1% active; Q8TCT1; in the data active means inhibition above about 60%
Target sequence (Q8TCT1 whole entry, looked up): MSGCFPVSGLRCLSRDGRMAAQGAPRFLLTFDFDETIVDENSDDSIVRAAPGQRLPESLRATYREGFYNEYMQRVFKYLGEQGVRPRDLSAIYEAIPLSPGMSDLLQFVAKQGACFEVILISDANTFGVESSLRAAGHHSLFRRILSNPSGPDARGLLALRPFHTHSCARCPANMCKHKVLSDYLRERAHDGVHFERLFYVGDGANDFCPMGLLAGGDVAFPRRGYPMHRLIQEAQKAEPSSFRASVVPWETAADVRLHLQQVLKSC
PABP polyA inh: blocks human PABP binding to poly(A) RNA; fluorescence polarization; P11940; 290,000 tested, 1% active; inhibition, % at 35 µM;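 further: calls also rest on retests at 20 µM and on dose response follow-up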
CRFBP-R2 block: blocks CRF-induced signaling of the CRF-BP/CRF-R2 complex; HEK293 CRF-R2/CRF-BP, CRF-induced calcium fluorescence; inhibition, % at 11.8 µM; 350,000 tested, 0.59% active; AID 588475;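 active means inhibition of the ligand-induced calcium signal above about 50% at the single tested concentration, limit read from the data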
MLLE-PAM2 inh: inhibitors of microRNA-mediated deadenylation, human PABP1 MLLE binding | inhibition, % at 20 µM | GST-MLLE / FITC-PAM2 fluorescence polarization | 360,000 tested, 0.36% active | P11940 | AID 588489; in the data active means inhibition above about 35%, passing the limit was not always enough
eIF4H FP inh: inhibitors of RNA binding by human eIF4H; eIF4H fluorescence polarization binding assay; Q15056; 290,000 tested, 0.94% active; inhibition, % at 35 µM; AID 2012;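 further: calls also rest on retests at 20 µM and on dose response follow-up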
Hits are given with their value; . = inactive; ? = inconclusive; / = no result shown; + = active, no number. The list is not random: actives were taken first. Their share in the collection is about 2.6%. Unless noted, how the calls were made is not given here.

SMILES | PHOSPHO1 inh | PABP polyA inh | CRFBP-R2 block | MLLE-PAM2 inh | eIF4H FP inh
O=C(Cc1cccc(NC(=O)C2CCCN(C(=O)C3CCC3)C2)c1)Nc1cccc(C(=O)N2CCOCC2)c1 (centres undefined) | / | / | . | . | /
Cc1cccn2c(CNCCCn3ncc4ccccc43)c(C(=O)N3CCCCC3)nc12 | . | 53 | . | . | .
CC1Sc2ccccc2N(Cc2ccc(OC(F)(F)F)cc2)C1=O (centres undefined) | / | / | / | . | /
COc1ccccc1-c1cc(C2CC2)nc(N)c1C#N | . | . | . | . | .
CCOCCCNC(=S)N1CCC(NC(=O)c2ccco2)CC1 | . | 68 | . | . | .
CC(C)C(NC(=O)c1ccc2c(c1)OCO2)C(=O)N/N=C\c1ccco1 (centres undefined) | 65 | . | . | . | .
CC(C)c1ccc(CC(=O)N2CCC2(C)C(=O)NS(=O)(=O)c2cccc(OC(F)F)c2)cc1 (centres undefined) | / | / | / | . | /
CCCCC(=O)NNC(=S)NC(=O)c1ccc([N+](=O)[O-])cc1 | 60.6 | . | . | . | .
N#CC1=C(N)OC2=C(CC/C2=C\c2ccccc2Cl)C1c1ccccc1Cl (centres undefined) | . | 9.1 | . | . | .
COCCN1CCC(CO)C1 (centres undefined) | / | / | 62.4 | . | /
Fc1ccc(OCCCCCn2ccnc2)cc1 | . | . | 55 | . | .
Cc1ccc(NC(=S)N=Nc2c(O)[nH]c3ccccc23)cc1 | . | . | . | . | .
CCC(=O)c1cn(CC(=O)Nc2ccc(F)cc2)c2ccccc12 | / | / | . | . | /
COc1ccc(C(CNC(=O)c2ccc(C)c(S(=O)(=O)N3CCCCC3)c2)N2CCCC2)cc1 (centres undefined) | / | / | . | . | /
O=C1NC(=S)N(C(=O)c2ccc(F)cc2)/C1=C/c1ccccc1 | . | + | . | . | 72
CCCCn1c(-c2ccc([N+](=O)[O-])cc2)n[nH]c1=S | 102.3 | . | . | . | .
CC(=O)N1CCc2cc(S(=O)(=O)CCC(=O)NCCc3ccc(Cl)cc3)ccc21 | 65 | . | . | . | .
O=C(OCCN1C(=O)c2cccc3c(N4CCOCC4)ccc(c23)C1=O)c1ccc(Cl)cc1 | . | . | . | . | ?
CC(OC(=O)c1cc(=O)c2cc(Cl)ccc2o1)C(=O)N1CCCC1 (centres undefined) | / | / | . | . | /
COc1ccc(-n2nc3c(N)n[nH]c3cc2=O)cc1 | . | . | . | . | .
COc1ccccc1S(=O)(=O)Cc1ccc(C(=O)NCc2ccccc2)o1 | . | . | 55 | . | .
CN(c1ccccc1)S(=O)(=O)c1cccc(C(=O)OCC(=O)NCc2ccco2)c1 | 66 | . | . | . | .
C[C@@]12C(=O)N(c3cccc(F)c3)C(=O)N1[C@@H]1c3ccccc3OC[C@@H]1[C@H]2c1ccccc1 | / | / | . | . | /
O=C(CSc1ncccn1)NCc1ccc2c(c1)OCO2 | . | . | . | . | .
COc1ccc(C(=O)/C(C#N)=N/Nc2ccccc2[N+](=O)[O-])cc1 | . | . | 60.8 | . | .
SMILES | PHOSPHO1 inh | PABP polyA inh | CRFBP-R2 block | MLLE-PAM2 inh | eIF4H FP inh
Cc1ccccc1-n1c(C)nnc1SCC(=O)NCC1CCCO1 (centres undefined) | 66.8 | . | . | . | .
O=C(COc1cccc2c1CCN(Cc1ccc(Br)cc1)C2=O)NCc1ccco1 | . | . | 63.5 | . | .
S=c1nc(-c2sccc2OCc2ccc(Cl)cc2Cl)[nH][nH]1 | . | . | . | 37.4 | .
COc1ccc(CCNCC(=O)Nc2ccc(C)c(S(=O)(=O)N(C)C)c2)cc1 | . | 68 | . | . | +
NC(=S)NN=Cc1nccc2ccccc12 | / | / | . | . | /
CCc1nc2c(OCc3cccc(OC)c3)cccn2c1N(C)C(=O)c1ccc(OC)cc1 | / | / | / | . | /
Cc1ccc2cc(C3CC(c4ccco4)=NN3C(=O)CCC(=O)O)c(Cl)nc2c1 (centres undefined) | . | 4.5 | . | . | ?
COc1ccc(CC(=O)N/N=C/c2ccc(-c3cccc(C(=O)O)c3)o2)cc1OC | . | 53 | . | . | 81
CCc1ccccc1NC(=O)CCS(=O)(=O)c1ccc(Br)cc1 | . | . | . | . | .
CNCc1ccccc1Sc1ccc(O)c(O)c1 | . | . | . | 40 | .
Cc1ccc(S(=O)(=O)Nc2ccccc2C=NNC(=O)c2ccncc2)cc1 | / | / | . | . | /
COC(=O)c1ccccc1NC(=O)CCS(=O)(=O)c1ccc(Br)cc1 | . | . | . | . | 85.9
CCC(C)NC(=O)COC(=O)Cc1sc(N)nc1-c1ccc(C)cc1 (centres undefined) | . | . | . | . | ?
CCn1cc(/C=C/C(=O)c2ccc(O)cc2)c(C)n1 | 60 | . | . | . | .
CCOc1cc(/C=C2/SC(=S)N(Cc3ccccc3)C2=O)ccc1O | / | . | . | . | .
Cc1cccc(Sc2ccc([N+](=O)[O-])cn2)c1 | . | . | . | . | .
CC(=O)Nc1ccc(-c2ccccc2)s1 | . | 46 | . | . | .
COc1ccc(C(=S)N2CCCC2)cc1OC | . | . | . | . | .
O=C(NNC(=S)NC(=O)c1ccccc1)c1cccc([N+](=O)[O-])c1 | . | . | . | . | .
CCCS(=O)(=O)NC(=O)C1(C)CCN(C(=O)c2ccc(C(F)(F)F)cc2)C1 (centres undefined) | / | / | / | . | /
COc1cc(OC)c(NC(=S)NCc2ccccc2)cc1Cl | . | . | . | . | .
CN(Cc1ccccc1)C(=O)C1CCN(S(=O)(=O)c2ccc3nc4c(c(C(=O)O)c3c2)CCCC4)CC1 | . | . | . | . | 66
O=C1/C(=C/c2ccc(F)cc2)SC(=S)N1Nc1ncc(C(F)(F)F)cc1Cl | 86 | . | . | . | .
Cc1ccccc1N1C(=O)CC(Sc2nnc(-c3ccccc3)o2)C1=O (centres undefined) | 81 | . | . | . | .
O=C(Nc1ccccc1)c1cc2ccccc2s1 | / | / | . | . | /
SMILES | PHOSPHO1 inh | PABP polyA inh | CRFBP-R2 block | MLLE-PAM2 inh | eIF4H FP inh
O=C(O)c1cccc(-n2cccc2/C=C2/NC(=O)N(Cc3ccccc3F)C2=O)c1 | . | 30 | . | . | 94
CC(C)[C@H](N)C(=O)N[C@H]1CCC2C3CC=C4C[C@@H](O)CC[C@]4(C)C3CC[C@@]21C (some centres undefined) | / | / | . | . | /
COc1ccc(C(=O)CSc2nnc(CCc3ccccc3)n2-c2ccccc2)cc1 | 79 | . | . | . | .
O=C(CN1C(=O)C2CCCCC2C1=O)Nc1nc(-c2ccccn2)cs1 (centres undefined) | 71 | . | . | . | .
C#CCOCCOCCOCCNc1nc(N2CCOCC2)nc(N2CCN(C(=O)[C@H](CCCCN)n3cc([C@@H](N)CO)nn3)CC2)n1 | . | . | . | . | .
COc1ccc(C(=O)NC(=S)NCc2ccccc2)cc1 | 62 | . | . | . | .
